From PubChem BioAssay AID686971 (National Center for Advancing Translational Sciences (NCATS), 2013)
In all, about 360,000 compounds went through this assay and about 7,500 (2.1%) were called active. Where a call stands in place of a potency, no number is given. About 8% were inconclusive and are not listed. Calls come from the whole dose curve; as a rule, active = well fitted cell-killing curve with a large enough effect; inconclusive = small, poorly fitted or top-dose-only effect, or effect the other way, or another doubt; inactive = no such curve, though single readings can be large or run the other way. This excerpt belongs to a sample that is enriched for actives.

assay: qHTS for induction of synthetic lethality in tumor cells producing 2HG: qHTS for the HT-1080-IDH1KD cell line; conditions: HT-1080 IDH1 knockdown viability, ATP luminescence, 48 h; series mostly up to 46.1 µM
Procedure, shortened: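 % activity derives from luminescence (CellTiter-Glo), normalised to DMSO and no-cell wells. HT-1080-IDH1KD cells, 750/well, had 48 h compound exposure at 37 °C.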
Potency is the fitted concentration of half-maximal effect.

Structure (SMILES)	Potency
Cc1ccc(C(O)c2ncc(-c3ccccc3F)[nH]2)cc1F (stereo not given)	inactive
C[C@H](NC(=O)[C@@H]1CCCN1C(=O)[C@@H]1CCCN1C(=O)c1ccccc1)c1ccccc1	inactive
CC(=O)c1ccc(-c2cnc3c(NC=O)cc(-c4cccc(NS(C)(=O)=O)c4)cn23)cc1	8.2 µM (active)
CCN1C(=O)[C@H]2[C@@H](c3ccc(C(F)(F)F)cc3)N[C@]3(CCCN(Cc4ccc(Br)cc4)C3=O)[C@H]2C1=O	inactive
CCCCNC(=O)C[C@@H]1C[C@@]2(C(=O)OC)CC(C)(C)CC=C2N(Cc2ccco2)C1=O	inactive
C[C@H]1CN([C@@H](C)CO)C(=O)CCCn2cc(nn2)CO[C@@H]1CN(C)S(=O)(=O)c1ccccc1C#N	inactive
CCN(CCN(C)C)C(=O)c1ccc2nc(C)c(N(C)C(=O)CCc3ccccc3)n2c1	inactive
CC1CCCC(C)N1C(=O)COC(=O)c1ccccc1C(=O)c1ccccc1 (stereo not given)	inactive
N#CCSc1ccccc1NC(=O)CN1C(=O)NC(CCc2ccccc2)C1=O (stereo not given)	inactive
CC1Cc2[nH][nH]c(=O)c2C(C2CCCC2)O1 (stereo not given)	inactive
CCN(CC)CCOCCOc1ccc(Cl)c2ccccc12	inactive
C=CCn1c2c(c3ccccc31)CCC2	inactive
N#C/C(=C(/O)COC(=O)COc1ccc(Cl)cc1)c1nc2ccccc2[nH]1	inactive
Oc1c(Cl)cc(Cl)c(Cl)c1Cc1c(O)c(Cl)cc(Cl)c1Cl	7.31 µM (active)
CCCCNC(=O)C1CCCNC1=O (stereo not given)	inactive
O=C(CCl)N(Cc1cccc([N+](=O)[O-])c1)c1cccc(Cl)c1	4.61 µM (active)
O=C(NC1CCCC1)C1c2ccccc2OCC(=O)N1Cc1ccccc1 (stereo not given)	inactive
CCc1ccc(-n2c(SCc3cc(=O)n4cc(Br)ccc4n3)nc3[nH]ncc3c2=O)cc1	18.4 µM (active)
COc1ccc(OCCC(=O)c2ccc(OC)cc2)cc1	20.6 µM (active)
CCCCC(O)C1=C[N+](=O)CC=C1 (stereo not given)	inactive
COc1cccc(OC)c1C(=O)N1CCN(Cc2ccccc2F)CC1	inactive
COc1ccc(NC(=O)c2cc(=O)[nH]c3ccccc23)cc1S(=O)(=O)N1CCOCC1	inactive
CCOC(=O)C(C(=O)c1ccccc1)C(c1ccccc1)c1nccc2ccccc12 (stereo not given)	inactive
C[C@@H]1CN([C@@H](C)CO)C(=O)CCCn2cc(nn2)CO[C@H]1CN(C)S(=O)(=O)c1ccc(-n2cccn2)cc1	inactive
CCc1nc2c(OCC(=O)C(C)(C)C)cccn2c1N(C)C(=O)c1ccccc1F	inactive

Structure (SMILES)	Potency
COc1cc(/C=C/C(=O)Nc2ccc(OC)c(S(=O)(=O)N3CCOCC3)c2)ccc1OCC#N	inactive
COc1ccc(-c2nc(-c3ccccc3)no2)c(OC)c1	14.1 µM (active)
CC(C)c1cc(C(=O)N(C)C2CCCN(Cc3ccccc3F)C2)n(C)n1 (stereo not given)	inactive
CCCCCCCCn1c2c(c(=N)c3c1CCC3)CCCC2	8.2 µM (active)
Cc1cc(Cl)ccc1C(=O)C1CCCN(C(=O)c2ccc3c(c2)OCO3)C1 (stereo not given)	inactive
CC(C)c1ccc(NC(=S)NNc2ccc(Cl)c(C(=O)O)c2)cc1	inactive
CNC(=O)C1CN(C(=O)c2cccc(S(=O)(=O)N3CCc4ccccc43)c2)c2ccccc2O1 (stereo not given)	inactive
CC(CN1CCOCC1)OC(=O)c1ccc(Cl)cc1Cl (stereo not given)	inactive
O=C(COC(=O)CCc1c[nH]c2ccccc12)Nc1cccc(Cl)c1	inactive
Fc1ccc2[nH]c3c(N4CCN(Cc5ccc6c(c5)OCO6)CC4)ncnc3c2c1	23.1 µM (active)
CCOC(=O)C1CCN(C(=O)Nc2ccc(C)c(Cl)c2)CC1	inactive
O=C1c2ccccc2C(=O)N1CCC#Cc1ccc2cc(C3(O)CCCCC3)oc(=O)c2c1	inactive
COc1cccc(/C=C/c2ccc3ccccc3n2)c1OC(C)=O	11.6 µM (active)
COC(=O)[C@@]1(Cc2ccc(F)cc2)[C@H]2c3cc(C(=O)N(C)C)n(CCc4c[nH]c5ccc(OC)cc45)c3C[C@H]2CN1C(=O)c1ccccc1	inactive
COc1ccc(C(=O)C(OP(=O)(OC)OC)c2ccccc2OC)cc1 (stereo not given)	inactive
CC(C)Cc1ccc(-c2cc3nc(NCc4cccc(Cl)c4)ccn3n2)cc1	20.6 µM (active)
COc1cccc(C(NC(C)=O)c2nc(-c3ccccc3OC)cs2)c1 (stereo not given)	inactive
COc1ccc(C(CNC(=O)c2ccc(OCc3cscn3)cc2)N2CCCC2)cc1 (stereo not given)	inactive
COc1ccc(/C=N/NC(=O)C2CC2)c(OC)c1OC	inactive
Cc1ccccc1N1C(=O)C2ON(c3ccccc3)C(c3ccncc3)C2C1=O (stereo not given)	inactive
CC(C)(C)C(=O)c1c(N)[nH]c(C(=O)c2ccccc2)c1-c1ccc(F)cc1	inactive
CCc1nc2c(OCCOc3ccc(F)cc3)cccn2c1N(C)C(=O)c1ccccc1F	inactive
COc1ccc(CNC(=O)C2CC(c3ccc(C(F)(F)F)cc3)=NO2)cc1 (stereo not given)	inactive
CCCCN1C(=O)C(CC(=O)NCc2cccs2)CC(C(=O)N2CCCCCC2)=C1C (stereo not given)	inactive
COc1ccc(C(O)C(O)(C(=O)OC(C)C)c2ccc(C)cc2)cc1 (stereo not given)	inactive
